Calls of active or inactive are those of the source.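 How the source made its calls: active means inhibition of at least 50% at 50 µM, meaning an activity change of -50% or lower; inconclusive means inhibition above 30% but under 50% at 50 µM; inactive means inhibition of 30% or less at 50 µM.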
assay: qHTS Assay for Iinhibitors of HIV-1 Budding by Blocking the Interaction of PTAP/TSG101: Hit Validation in Viral Budding Asaay; conditions: HeLa pNL4-3 HIV-1 budding, supernatant RT activity, 18 h; at 50 µM (top of the series)
Text: Stages of the HIV-1 replication cycle, specifically virus assembly and release, provide underexploited targets for the development of novel antiviral inhibitors. The late stages of HIV-1 replication are mediated by the Gag precursor protein, Pr55Gag. Expression of Pr55Gag is both necessary and sufficient for the production of virus-like particles from Gag-expressing cells. The Gag protein hijacks key host proteins involved in endocytic machinery of the host cell to promote endosomal processing and viral budding. The budding process requires a direct interaction between a […] (PTAP) motif in the p6 domain of Gag and the cellular endosomal sorting protein known as Tsg101. In this way, the Gag PTAP motif promotes the host cells to recruit viral particles to the plasma membrane where the new viral particles are released, effectively turning the host cells into viral factories. A fluorescence anisotropy assay has been developed to quantitatively measure the PTAP-Tsg101 interaction which can be used to screen for inhibitors of this interaction. In this hit validation assay the readout is the release of reverse transcriptase (RT) activity into the medium of HeLa cells transfected with the full-length HIV-1 molecular clone pNL4-3. RT release from virus-producing cells occurs upon budding of virus from the cell surface. Small molecules that block the PTAP/Tsg101 interaction will reduce RT release. HeLa cells will also be transfected with a luciferase expression vector; compounds that are cytotoxic will reduce luciferase expression. NIH Molecular Libraries Probe Production Network [MLPCN] NIH Chemical Genomics Center [NCGC] MLPCN Grant: 1 R03 MH087464-01A1 PI Name: Dr. Eric Freed, NCI
Virus producing cells were treated with 12.5, 25 & 50 uM of each compound and 18 hr after treatment virus supernatant was collected from the cells. Reverse transcriptase (RT) activity in the virus supernatant is then measured.

Activity change, negative = inhibition, active:
COc1cccc2c1C(=O)c1c(O)c3c(c(O)c1C2=O)CC(O)(C(=O)CO)CC3OC1CC(N(C)C)C(O)C(C)O1 (centres undefined) -84%
CN1CCc2c(sc(NC(=O)CSc3ccc(F)cc3)c2-c2nc3ccccc3s2)C1 -59.8%
COc1cccc(C(=O)c2sc3nc(-c4ccccc4)cc(C(F)(F)F)c3c2N)c1 -91.8%
O/C=c1\ccc2cccc3nc(C(F)(F)F)nc1c23 -89.5%
